From PubChem BioAssay (NCATS) come the findings set out here.

The nature of test [1]: qHTS profiling for inhibitors of Plasmodium falciparum proliferation (AID 504749). Also: nearly all actives have a fitted effect of over 60% in size.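 As to activity, negative = inhibition: 0% = DMSO vehicle and full inhibition = artemisinin control.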 The settings on record: P. falciparum in erythrocytes, SYBR Green DNA, 72 h. Put shortly:
(§1)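 Three-day growth assay of blood-stage parasites in erythrocytes (0.3% parasitemia, 2.5% hematocrit) at 37 C, 5% CO2, quantified by SYBR Green DNA staining after overnight detergent lysis.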
A general note: Quantitative high-throughput screening tests each substance at several concentrations.

Test [2] deals with 3D7. The description is as above. The settings on record: P. falciparum in erythrocytes, SYBR Green DNA, 72 h; series mostly up to 28.7 µM. In a few lines: as §1
In test [3] the test system is 7G8. The test is described as above. To be noted: P. falciparum in erythrocytes, SYBR Green DNA, 72 h; series mostly up to 28.7 µM. Put shortly: as §1
Test [4] deals with AA1029. The test is described as above. To be noted: P. falciparum in erythrocytes, SYBR Green DNA, 72 h; series mostly up to 28.7 µM. Put shortly: as §1
The subject of test [5] is AS120. The test is described as above. The settings on record: P. falciparum in erythrocytes, SYBR Green DNA, 72 h; series mostly up to 28.7 µM. Put shortly:
as §1

For test [6], the system named is ATS95. Described as above. The settings on record: P. falciparum in erythrocytes, SYBR Green DNA, 72 h; series mostly up to 28.7 µM. In a few lines: as §1
Test [7] deals with C2A. The description is as above. To be noted: P. falciparum in erythrocytes, SYBR Green DNA, 72 h; series mostly up to 28.7 µM. Put shortly:
as §1

In test [8] the test system is CP185. The test is described as above. To be noted: P. falciparum in erythrocytes, SYBR Green DNA, 72 h; series mostly up to 28.7 µM. In a few lines:
as §1

The subject of test [9] is ATS189. The description is as above. The settings on record: P. falciparum in erythrocytes, SYBR Green DNA, 72 h; series mostly up to 28.7 µM. In a few lines: as §1
Test [10] relates to CP191. The description is as above. To be noted: P. falciparum in erythrocytes, SYBR Green DNA, 72 h; series mostly up to 28.7 µM. In a few lines:
as §1

Setting [11] is: at 28.7 µM (top of the series), parasite line A.
Where [12] appears, read: at 28.7 µM (top of the series), parasite line B.
Setting [13] is: at 12.8 µM (top of the series), parasite line A.
Where [14] appears, read: at 12.8 µM (top of the series), parasite line B.

Results filed as inconclusive are left out. Unmarked numbers belong to inactive results. Active and inactive are the calls of the source. Calls follow the shape of the dose curve; as a rule, active = well fitted inhibition curve with a large enough effect; inconclusive = small, poorly fitted or top-dose-only effect; inactive = flat fitted curve, though single readings scatter.
Potency is read from the fitted curve at half-maximal effect.

On to `Cc1ccc(C(=O)C(C)CN2CCCCC2)cc1` (stereo not drawn), for which the activity, negative = inhibition in test [1] (setting [11]) is 1.87%; in [1] (setting [12]), 6.22%. Besides, the Potency entry in test [2], in test [4], in [5], in test [6], in [7] and in test [8] was “inactive” each time. Further, in test [3], the Potency was 11.2 µM (active).

Regarding `CCN1CCC[C@H]1CNC(=O)c1c(OC)ccc(Br)c1OC`, the activity, negative = inhibition is 12.1% in [1] (setting [11]) and 10% in [1] (setting [12]). For the same compound, the Potency result in test [2], in [3], in test [5], in [9], in [6] and in test [7] was “inactive” throughout. Also, the Potency result in test [8] and in [10] was “inactive” in each case.

On to `O=c1c(-c2ccccc2)c1-c1ccccc1`, for which the Potency in test [1] (parasite line A) is 11.2 µM (active); in test [1] (parasite line B) it was 10 µM (active); in [2], 11.2 µM (active); in test [3] it was 8.91 µM (active); in test [9], 10 µM (active).

For the compound `CC(=O)Oc1ccc(C(=C2CCCCC2)c2ccc(OC(C)=O)cc2)cc1`, the activity, negative = inhibition was 6.38% in test [1] (setting [11]) and 9.72% in test [1] (setting [12]). For the same compound, the Potency entry in test [2], in test [3], in test [4], in test [5], in [9] and in test [6] was “inactive” in each case. The Potency entry in test [7], in [8] and in test [10] was “inactive” throughout.

As to `O=C(Nc1ccc(Cl)c(Cl)c1)C1CC1`, the activity, negative = inhibition in test [1] (setting [11]) is -11.1%; in [1] (setting [12]) it was -1.73%. The Potency result in test [2], in test [3], in [4], in test [5], in [9] and in test [6] was “inactive” throughout. Also, the Potency result in [7], in test [8] and in [10] was “inactive” throughout.

On to `C[C@]12CCC(=O)C=C1CC[C@H]1[C@@H]3CC[C@](O)(C(=O)CO)[C@@]3(C)C[C@H](O)[C@@]12F`, for which the activity, negative = inhibition in [1] (setting [11]) is 4.53%; in test [1] (setting [12]), 9.81%. For the same compound, the Potency result in test [2], in test [3], in test [4], in [5], in [9] and in test [6] was “inactive” each time. For the same compound, the Potency entry in test [7], in test [8] and in test [10] was “inactive” throughout.

For the compound `CC(C)(C)CC(C)(C)c1ccc(O)c(Cc2ccc(Cl)cc2Cl)c1`, the Potency in test [1] (parasite line A) is 2 µM (active); in test [1] (parasite line B) it was 0.562 µM (active); in test [2], 2.24 µM (active); in test [3] it was 0.447 µM (active); in [4], 0.891 µM (active); in [5], 0.501 µM (active). The Potency in test [9] is 0.794 µM (active); in [6], 2 µM (active); in [7] it was 2.82 µM (active); in [8] it was 3.16 µM (active); in [10], 1 µM (active).

Regarding `CCOC(=O)COc1ccc2c(C)c(CCN(CC)CC)c(=O)oc2c1Cl`, the activity, negative = inhibition in test [1] (setting [12]) is -29.4%. The Potency in test [1] (parasite line A) was 3.55 µM (active). For the same compound, the Potency entry in [2], in [3], in [4], in test [9], in [6] and in test [8] was “inactive” each time.

`CN(C(=O)CN(CCO)CC(=O)N(C)C(C)(C)Cc1ccccc1)C(C)(C)Cc1ccccc1`: the activity, negative = inhibition was 4.12% in [1] (setting [13]) and -5.35% in test [1] (setting [14]). The Potency result in [2], in test [4], in test [6], in [7], in test [8] and in test [10] was “inactive” each time. For the same compound, the Potency in test [3] was 3.16 µM (active).

Consider `Cc1ncc(CSSCc2cnc(C)c(O)c2CO)c(CO)c1O`, for which the activity, negative = inhibition in [1] (setting [11]) is 0.466%; in test [1] (setting [12]), -3.16%. For the same compound, the Potency result in [2], in test [3], in [4], in [5], in test [9] and in test [6] was “inactive” throughout. Besides, the Potency entry in test [7], in test [8] and in [10] was “inactive” in each case.

For the compound `Oc1ccc(Cl)cc1Sc1cc(Cl)ccc1O`, the activity, negative = inhibition in test [1] (setting [11]) is 0.98%; in [1] (setting [12]), -24.8%. Also, the Potency result in test [2], in [4], in test [9], in [6], in test [7] and in [8] was “inactive” throughout. Further, in test [10], the Potency result was “inactive”. Besides, in test [3], the Potency was 12.6 µM (active).

Turning to `CCN(CC)C(=O)N1CCN(C)CC1`, the activity, negative = inhibition is 5.24% in test [1] (setting [13]) and 18.6% in [1] (setting [14]). In addition, the Potency result in test [2], in test [3], in test [4], in [5], in [9] and in test [6] was “inactive” in each case. For the same compound, the Potency entry in [7], in test [8] and in [10] was “inactive” in each case.

Take `OC(CCN1CCCCC1)(c1ccccc1)c1ccccc1`: the results for the activity, negative = inhibition in [1] (setting [11]) and in test [1] (setting [12]) were 0.409% and -16.8%, respectively. In addition, the Potency entry in test [2] was “inactive”. In addition, the Potency is 11.2 µM (active) in [3], 7.94 µM (active) in [4], 11.2 µM (active) in [5] and 8.91 µM (active) in [6].

On to `Nc1ccc(C(=O)O)cc1`, for which the values for the activity, negative = inhibition in test [1] (setting [11]) and in test [1] (setting [12]) were -7.02% and 4.76%, respectively. The Potency result in [2], in test [3], in test [4], in test [5], in [9] and in test [6] was “inactive” each time. Also, the Potency entry in [7], in test [8] and in [10] was “inactive” in each case.

Regarding `C#C[C@]1(OC(C)=O)CC[C@H]2[C@@H]3CCC4=C[C@@H](OC(C)=O)CC[C@@H]4[C@H]3CC[C@@]21C`, the figures for the activity, negative = inhibition in test [1] (setting [11]) and in [1] (setting [12]) were -15% and -19.2%, respectively. For the same compound, the Potency entry in test [2], in test [3], in [4], in test [5], in [9] and in [6] was “inactive” throughout. Besides, the Potency entry in [7], in [8] and in [10] was “inactive” in each case.

With `CCCCCC=CCC=CCCCCCCCC(=O)OCC`, the results for the activity, negative = inhibition in test [1] (setting [11]) and in test [1] (setting [12]) were 1.14% and 2.81%, respectively. The Potency entry in test [2], in [3], in test [4], in [5], in [9] and in test [6] was “inactive” in each case. In addition, the Potency result in test [7], in [8] and in [10] was “inactive” each time.

With `CC(C)(Oc1ccc(Cl)cc1)C(=O)O`, the activity, negative = inhibition is 5.47% in test [1] (setting [11]) and 14.8% in test [1] (setting [12]). Also, the Potency entry in test [2], in [3], in test [4], in test [5], in [9] and in test [7] was “inactive” throughout. Further, the Potency entry in test [8] and in test [10] was “inactive” each time.

On to `O=C(O)CCCCC(=O)O`, for which the activity, negative = inhibition was -0.183% in test [1] (setting [11]) and 5.83% in test [1] (setting [12]). Moreover, the Potency result in test [2], in test [3], in test [4], in [5], in test [9] and in [6] was “inactive” throughout. Moreover, the Potency result in test [7], in [8] and in test [10] was “inactive” throughout.

In the case of `C[C@@H]1C[C@H]2[C@@H]3CCC4=CC(=O)C=C[C@]4(C)[C@@]3(F)[C@@H](O)C[C@]2(C)[C@H]1C(=O)CO`, the activity, negative = inhibition in test [1] (setting [11]) is -3.59%; in [1] (setting [12]) it was -8.33%. Besides, the Potency result in test [2], in test [4], in test [5], in test [6], in [7] and in test [8] was “inactive” each time. Further, in test [10], the Potency entry is “inactive”. The Potency in [3] was 11.2 µM (active); in test [9], 0.316 µM (active).

On to `CCOc1ccc2nc3cc(N)ccc3c(N)c2c1`, for which the Potency in test [1] (parasite line A) is 7.94 µM (active); in test [1] (parasite line B), 5.01 µM (active); in [2] it was 11.2 µM (active); in test [3], 1.78 µM (active); in test [4], 7.94 µM (active); in test [5] it was 8.91 µM (active). For the same compound, the Potency is 7.08 µM (active) in test [9]; 10 µM (active) in test [6]; 6.31 µM (active) in test [7]; 5.01 µM (active) in test [8]; 5.01 µM (active) in test [10].

As to `CCCn1c(=O)[nH]c(=O)c2[nH]cnc21`, the activity, negative = inhibition is -4.05% in test [1] (setting [11]) and 5.13% in test [1] (setting [12]). Also, the Potency entry in [2], in test [3], in test [4], in test [5], in test [9] and in test [6] was “inactive” throughout. Moreover, the Potency result in [7], in test [8] and in test [10] was “inactive” each time.

Take `CC(=O)N/N=C/c1ccc([N+](=O)[O-])o1`: the Potency in test [1] (parasite line A) was 1.12 µM (active); in test [1] (parasite line B) it was 12.6 µM (active); in test [3], 7.94 µM (active); in test [5], 7.08 µM (active). The Potency entry in test [2] and in [9] was “inactive” in each case.

For `Cc1cc(=O)n(-c2ccccc2)n1C`, the activity, negative = inhibition in test [1] (setting [11]) was 5.57%; in test [1] (setting [12]), 10.3%. Also, the Potency entry in [2], in test [3], in test [4], in [5], in test [9] and in test [6] was “inactive” each time. Besides, the Potency result in test [7], in [8] and in [10] was “inactive” in each case.

For the compound `CN(C)CCOc1ccccc1Cc1ccccc1`, the activity, negative = inhibition in test [1] (setting [11]) is -13.9%; in test [1] (setting [12]), -12.1%. In addition, in [2], the Potency result was “inactive”. The results for the Potency in [4] and in test [5] were 7.94 µM (active) and 1.78 µM (active), respectively.
